Compounds with a hit are over-represented: about 2.8% of the library has one in this group of screens.
Pol kappa inh: inhibitors of human DNA polymerase kappa | Potency, µM (top dose mostly 107 µM), inactives show top-dose activity, negative = inhibition, hits mostly inhibitors | purified Pol kappa, fluorescent DNA synthesis assay, 10 min | 400,000 tested, 0.53% active | AID 588579; note: potency is the fitted concentration of half-maximal effect; % is set by controls: 0 for no effect and ±100 for the full control effect
Target sequence (Q9UBT6 whole entry, looked up): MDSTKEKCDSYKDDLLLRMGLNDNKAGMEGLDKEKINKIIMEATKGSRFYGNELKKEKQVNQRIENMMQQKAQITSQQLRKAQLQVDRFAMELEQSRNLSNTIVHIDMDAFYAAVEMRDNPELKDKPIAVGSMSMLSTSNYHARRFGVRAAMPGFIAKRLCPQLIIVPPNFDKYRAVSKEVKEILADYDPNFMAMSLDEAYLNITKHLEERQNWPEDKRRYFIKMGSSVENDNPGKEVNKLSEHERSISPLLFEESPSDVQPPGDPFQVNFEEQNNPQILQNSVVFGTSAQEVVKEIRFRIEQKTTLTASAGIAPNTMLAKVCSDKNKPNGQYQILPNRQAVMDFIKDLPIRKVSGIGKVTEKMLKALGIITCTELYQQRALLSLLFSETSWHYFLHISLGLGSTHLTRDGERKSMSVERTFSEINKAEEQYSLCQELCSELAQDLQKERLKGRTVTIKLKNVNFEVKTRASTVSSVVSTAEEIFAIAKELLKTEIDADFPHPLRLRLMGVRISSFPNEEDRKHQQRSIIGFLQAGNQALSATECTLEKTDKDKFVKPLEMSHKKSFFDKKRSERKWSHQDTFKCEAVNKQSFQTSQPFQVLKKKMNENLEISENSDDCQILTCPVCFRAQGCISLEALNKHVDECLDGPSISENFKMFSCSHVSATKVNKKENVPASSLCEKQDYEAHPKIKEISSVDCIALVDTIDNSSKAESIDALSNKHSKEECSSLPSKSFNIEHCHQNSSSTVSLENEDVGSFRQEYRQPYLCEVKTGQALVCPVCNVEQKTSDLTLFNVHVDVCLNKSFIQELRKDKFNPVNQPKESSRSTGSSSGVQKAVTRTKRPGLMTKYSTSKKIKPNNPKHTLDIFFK
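Enzyme at 10 nM met test compounds for 15 min at room temperature. Substrate addition (50 nM final) began the reaction, which was monitored by fluorescence at 0 and 10 min.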
POLB inh: inhibitors of human DNA polymerase beta; P06746; Pol beta primer extension/strand displacement, fluorescence kinetic; Potency, µM (doses to about 114 µM), without a hit: at the top dose activity change, negative = inhibition, usual class: inhibitors; 340,000 tested, 1.3% active; AID 485314; note: potency is the fitted concentration of half-maximal effect; % is set by controls: 0 for no effect and ±100 for the full control effect
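Pol beta (10 nM) and compounds were preincubated 15 min at room temperature, then 50 nM substrate (final) started primer extension/strand displacement. Reads were taken at 0 and 10 min; concentration-response data were fitted to a four-parameter Hill equation.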
WRN inhibitor: inhibitors of human WRN helicase; Q14191; WRN helicase unwinding, fluorescent forked duplex, kinetic; Potency, µM (doses to about 114 µM), inactives show top-dose activity change, negative = inhibition, actives largely listed as inhibitors; 360,000 tested, 0.46% active; AID 651768; note: potency is the fitted concentration of half-maximal effect; % is set by controls: 0 for no effect and ±100 for the full control effect; nearly all actives have a fitted effect of over 55% in size
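Screening of the MLSMR collection measured strand separation of a quenched forked DNA duplex (100 nM) by 20 nM WRN with 2 mM ATP, all final. Compounds were preincubated with enzyme 15 min at room temperature.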
POLI inh: inhibitors of human DNA polymerase iota | Q9UNA4 | Pol iota fluorescent replication assay, 10 min | Potency, µM (titrated, usually from 115 µM), inactives show top-dose activity, negative = inhibition, usual class: inhibitors | 390,000 tested, 1% active; note: potency is the fitted concentration of half-maximal effect
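Pol iota at 10 nM preincubated 15 min with compounds at room temperature; reaction started with fluorescent substrate, 50 nM final. Fluorescence read kinetically at 0 and 10 min; buffer-only wells as negative control.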
Pol eta inh: DNA polymerase eta (human) inhibition. Q9Y253. recombinant Pol eta, fluorescent DNA replication assay. Potency, µM (highest dose often 114 µM), without a hit: at the highest dose activity change, negative = inhibition, hits mostly inhibitors. 390,000 tested, 1.2% active; note: potency is the fitted concentration of half-maximal effect; % is set by controls: 0 for no effect and ±100 for the full control effect
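Fluorescent replication assay: 50 nM final substrate added after a 15 min room-temperature compound preincubation with 10 nM enzyme. Signal taken at 0 min and again at 10 min.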
PI5P4K alpha inh: blocks human PI5P4K alpha kinase activity. max response, %. P48426. AID 652105. 330,000 tested, 1.2% active. PI5P4Kalpha enzyme, ADP-Glo luminescence, 60 min; active compounds read low; active = max response of -50% or lower; inconclusive = between -30% and -50%; inactive = -30% or higher; note: value at the top dose of about 77 µM; % is set by controls: 0 for no effect and ±100 for the full control effect
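Human PI5P4Kalpha with substrate in 0.038 M HEPES pH 7.4, 0.28 mM EGTA, 0.1% CHAPS, 5% DMSO; reaction started with 5 microM ATP (final), 60 min at room temperature. ADP formed read by ADP-Glo luminescence.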
* marks the source's active call; other numbers are inactive results; ? = inconclusive; . = no result given; [ ] = another dose, or the depositor's remark. Unless noted, calls come from the whole dose curve; as a rule, active = well fitted curve in the direction sought with a large enough effect; inconclusive = small, poorly fitted or top-dose-only effect, or another doubt; inactive = no such curve, though single readings can be large; an effect the other way counts as inactive or inconclusive.

SMILES | Pol kappa inh | POLB inh | WRN inhibitor | POLI inh | Pol eta inh | PI5P4K alpha inh
CC(=O)N(c1ccc2oc(=O)sc2c1)S(=O)(=O)c1cccs1 | 5.2% | 28.3% | -15.4% | ? | -6.3% | -17.7
Cc1ccc(N2NC(=O)/C(=C\c3cc4c(cc3[N+](=O)[O-])OCO4)C2=O)cc1C | -17.4% | 20µM* | ? | ? | ? | -57.3*
O=C(CSc1ccc(-c2ccco2)nn1)NC1CCCC1 | -21.2% | -5.7% | -4.4% | 17.3% | -5.7% | 1.8
Cc1nc(C)c(-c2ccc(SCC(=O)Nc3ccc(C)c(Cl)c3)nn2)s1 | -1.7% | 1.4% | -13.3% | 28.4% | -8.3% | 0.8
COc1cc(/C=C2/C(=N)N3C=CSC3=NC2=O)ccc1OCCCOc1ccccc1C | -18.1% | -2.8% | -25.0% | 22.5% | -15.5% | .
CCC(=O)c1cc(Br)ccc1OCC(=O)N1CCN(S(=O)(=O)c2ccccc2)CC1 | -7.8% | . | -10.3% | -25.3% | -11.4% | 3.1
O=C(c1ccc(Cl)cc1)N1CCN(c2ncccn2)CC1 | 1.5% | 9.7% | -0.9% | 144.3% | -7.6% | 0.5
COc1ccccc1OCCOc1ccc(/C=C2/C(=N)N3OC(C)=CC3=NC2=O)cc1OC | -17.6% | 4.2% | ? | 4.5% | 3.98µM* | -7.3
Cc1occc1C(=O)N1CCN(c2ccc(Cl)cc2)CC1 | -13.6% | 28.9% | -3.8% | 134.3% | -18.7% | 6.4
O=C1C=C(O)c2c(O)cccc2C1=O | . | 15.8µM* | . | . | . | .
COc1cccc(/C=C2\SC(=O)NC2=O)c1OCc1ccc(C(=O)O)cc1 | -20.9% | -4.3% | -9.0% | 20.9% | -4.1% | -86.6*
CC(Oc1ccccc1)C(=O)Nc1ccc(S(=O)(=O)N2CCN(C)CC2)cc1 (stereo not drawn) | -0.5% | . | 9.4% | 9.0% | -13.7% | -3.8
Cc1ccc(S(=O)(=O)SCCCSS(=O)(=O)c2ccc(C)cc2)cc1 | -8.7% | . | 50.1µM* | 3.8% | -11.9% | -72.8*
CC(C)(C)n1ncc2c(=O)n(Cc3ccccc3-c3ccccc3)cnc21 | 3.8% | . | . | 14.4% | . | .
CC(C)NC(=O)c1ccc2c(c1)N(CC(=O)Nc1ccccc1F)C(=O)C(C)(C)O2 | -6.3% | 22.3% | 6.0% | 93.1% | -14.2% | -4.1
COc1ccc2c(c1)c(=O)oc1cc(O)ccc12 | -1.0% | -0.6% | -18.1% | 0.8% | -3.5% | -7.9
CCOc1ccccc1-c1c2cc(O)c(=O)cc-2oc2cc(O)c(O)cc12 | 14.1µM* | 1.58µM* | 89.1µM* | . | 28.2µM* | -55.1*
COc1ccc(Nc2nc3[nH]c(=O)cc(O)c3s2)cc1 | 6.1% | 44.7µM* | -5.1% | 83.9% | -18.7% | ?
CN(CCN(C)c1nc(-c2cccs2)nc2ccccc12)C(=O)OC(C)(C)C | 0.1% | . | . | 34.7% | . | .
COc1ccc(N2CCc3c(C)nc4c(OC)cc(OC)cc4c32)cc1 | -2.4% | 39.8µM* | 13.6%[11.6 µM] | 24.6% | -2.6% | -0.1
C[C@@H]1NC(=O)c2cc([N+](=O)[O-])cc(I)c2NCCCC[C@@H](C(N)=O)NC(=O)[C@H](CCC(=O)O)NC1=O | ? | 0.2% | -12.3% | 39.8µM* | 22.4µM* | -3.0
NC(=O)c1ccc(N2CCN(c3ccc(O)cc3)CC2)c([N+](=O)[O-])c1 | -15.8% | -23.8% | -8.8%[57.1 µM] | ? | -0.1% | -54.7*
CCCCN1CC(O)C(O)C(O)C1CO (stereo not drawn) | 4.9%[19.4 µM] | . | . | . | . | .
CCOc1ccc(Br)cc1C1=NN(C(C)=O)C(c2ccc([N+](=O)[O-])s2)O1 (stereo not drawn) | -46.9% | 17.8µM* | 5.9%[11.6 µM] | 50.1µM* | 50.1µM* | -20.6
CC(=O)NC1=C(NC2CCS(=O)(=O)C2)C(=O)c2ccccc2C1=O (stereo not drawn) | 4.5% | -0.3% | 3.2% | 20.9% | -5.8% | -17.4
SMILES | Pol kappa inh | POLB inh | WRN inhibitor | POLI inh | Pol eta inh | PI5P4K alpha inh
CCCCCn1c(=O)[nH]c2cc(C(=O)Nc3cc(OC)cc(OC)c3)ccc2c1=O | -5.8% | 10.4% | . | 5.6% | -5.4% | .
Cc1ccc(C2C(C(=O)c3cc4ccccc4o3)=C(O)C(=O)N2c2cc(C)on2)cc1 (stereo not drawn) | 6.4% | 44.3% | 14.9% | 28.7% | -7.2% | -52.1*
O=C1NC(=S)S/C1=C\c1cc2ccccc2nc1N1CCCCC1 | -4.2% | ? | 8.4%[11.6 µM] | -8.6% | 39.8µM* | -21.2
CC(C)N(CCNC(=O)C1CCCN(c2ncnc3c2nc2n3CCCCC2)C1)Cc1ccccc1 (stereo not drawn) | -7.7% | -22.0% | 6.8% | 0.3% | -12.4% | 2.7
O=C1c2cccnc2C(=O)N1C1CCCCC1 | 7.8% | 16.9% | 2.8% | 7.7% | -4.7% | .
O=C(/C=C/c1ccc(F)cc1)NCc1ccco1 | -33.9% | 56.2µM* | -16.6% | ? | ? | -29.8
O=C(/C=C/c1ccco1)NCCc1ccc(F)cc1 | -40.5% | 25.1µM* | -23.4% | 20µM* | ? | ?
CCOC(=O)C1=CC[C@@H](c2ccccc2)N(S(=O)(=O)c2ccc(C)cc2)[C@H]1C#N | . | . | -11.6% | . | . | ?
CC1Cc2ccccc2N1C(=O)COC(=O)c1ccc(N(C)C)cc1 (stereo not drawn) | 50.1µM* | . | 56.2µM* | 12.6µM* | 7.94µM* | -8.5
COc1ccc(NC(=O)CC(C)CC(=O)NCc2ccc(F)cc2)c(OC)c1 (stereo not drawn) | 5.9% | 1.9% | -1.2% | 28.6% | -12.2% | -7.3
O=[N+]([O-])c1cc(/C=N\Nc2nc(-c3ccccc3)cs2)ccc1O | -25.1% | 39.8µM* | ? | ? | 79.4µM* | -63.2*
CC(=O)Nc1ccc(NC(=O)CCc2nc3sc4c(c3c(=O)[nH]2)CCCC4)cc1 | -43.5% | . | -13.0% | 39.8µM* | ? | ?
O=C(CCCCCNC(=O)c1ccccc1)N/N=C/c1ccccc1O | -5.6% | 41.4% | 0.5% | 237.2% | -6.3% | 9.0
Nc1nc(-c2ccc(NC(=O)c3ccco3)cc2)cs1 | -21.9% | -8.9% | -12.4% | 32.1% | -25.3% | -18.7
O=[N+]([O-])c1ccc(C[n+]2cccc3ccc4cccnc4c32)cc1 | 3.4% | ? | -7.5% | 77.1% | -24.7% | -58.3*
O=C(Nc1ccc(F)cc1F)c1cccc2c1C(=O)N(C1CCCCC1)C2 | -38.8% | 12.6µM* | . | ? | -22.3% | .

Assay outcomes: PubChem BioAssay, National Center for Advancing Translational Sciences (NCATS)
